Key:
Assay in all cases: PBM binding z-score (relative to random genomic background probes); higher = stronger binding; sequences stand for … in GC…GCGATTGACAGCGTAGAATGAAGG
[1] = system: RARb homodimer (NR concentration 270 nM)
Method in brief: (§1)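 Ligand-free nuclear receptor dimers were bound for 1 h to custom Agilent 4×180K protein-binding microarrays. Detection used antibodies against each partner (one per run). Binding z-scores rest on regression-normalized fluorescence, with random background probes as the reference.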

[2] = system: RARg:RXRa (NR concentration 270 nM, RXRa partner concentration 90 nM)
Method in brief: as §1

[3] = system: RARg homodimer (NR concentration 270 nM)
Method in brief: as §1

[4] = system: RXRa DBDmut IVT, anti-RXR (DBD mutation: RXRa K156A/R161A, NR concentration 90 nM)
Method in brief: as §1

[5] = system: RXRa homodimer (NR concentration 180 nM)
Method in brief: as §1

[6] = system: THRa:RXRa (NR concentration 90 nM, RXRa partner concentration 90 nM)
Method in brief: as §1

[7] = system: THRa homodimer (NR concentration 90 nM)
Method in brief: as §1

[8] = system: VDR homodimer (NR concentration 270 nM)
Method in brief: as §1

Sequence	PBM binding z-score [1]	PBM binding z-score [2]	PBM binding z-score [3]	PBM binding z-score [4]	PBM binding z-score [5]	PBM binding z-score [6]	PBM binding z-score [7]	PBM binding z-score [8]
GCAGCTAGGTCAACTGATGGTCAGCTAAAGCTCG	3.08	5.02	5.33	0.798	2.52	2.6	0.305	-0.435
TAGCATAGGTCATTCAGGGGCCAGTATAGAAAGC	3.72	7.38	5.09	1.83	5.02	3.87	-0.317	0.876
ATCTCTAGGTCACCAAGTTCAGTGAATGCCGAAC	4.45	5.35	6.25	2.74	4.73	3.89	3.22	6.15
CGTCCAAGGTCAATGCTAGGTCAGTGACAGCATT	4.95	7.61	6.78	3.65	5.25	4.63	2.99	2.97
TCTCGGAGGACACGAAAGGCCAGAGCTCGACATC	1.53	0.946	1.9	0.804	0.296	1.54	0.338	-0.482
AGAATGAGGTTATTAAGGTCAGGGAATTGCGGTC	4.31	4.16	3.63	2.88	4.62	4.71	5.16	4.86
ATACCAAGGTGATCGTGAGGTCCTTGATACTAAC	0.337	0.376	0.386	0.0286	0.487	1.94	0.903	0.291
CAAACTAGGTCTCGAAAGGTCAAAGTCGAATGAC	4.49	5.71	5.18	1.18	6.53	3.97	1.2	2.67
GCATATAGGTAACACAAGGTGAAAGTCCGATTGT	1.15	0.82	0.784	0.286	0.938	4.19	0.843	0.00161
CCTACTGAGCCATCAGGTCATTGATATCAACGTT	2.7	1.5	1.69	1.17	1.42	3.37	3.52	2.2
GCAGACTGGTGAAACGCAGGTAACTCAGGGTGGC	-1.13	-0.789	-0.946	-1.05	-0.735	0.213	-0.648	-1.15
TTACCAAGGTGAAAGGTCGTAGATGCACGCCTTG	2.48	4.5	2.1	-0.0824	6.49	3.42	0.581	0.0396
GGAACGAGGGCAAGTTGATAGCTGAGTTTGATGG	1.5	1.45	2.07	2.58	0.669	1.09	0.0146	1.84
CCTTACGGGTCACTCCAGGTTATAGCATCGGAGT	3.23	4.39	4.35	1.5	4.36	4.89	0.826	1.69
CGTCCAATGTCAGCAGGTCAGTGAAAGCGACGTG	2.76	2.04	2.59	0.442	0.9	1.31	0.239	0.584
CCGACTGGGGCAAGGTAACCATAACGCACAGCCA	0.426	0.417	0.527	-0.495	0.481	0.522	0.219	-0.0983
AGAACGAGGGCTCGCTGAGTTGATAGCAGAGTAG	-1.22	-0.312	-0.258	-0.292	-0.132	-0.509	-0.958	-0.176
AGAATAAGGTTATACGTAGATCAGGGAAGAAAGT	0.925	1.78	1.25	1.2	1.89	2.41	0.789	0.657
CGTCCAAGGTCATAGTAGGTCAGTGAAGACAGAT	4.63	6.11	6.44	4.14	6.11	4.94	2.97	3.93
TAGCCTAGGTCATGCGGGCCAGTTTAGTGTCGGC	3.03	3.96	4.73	0.93	3.2	3.02	1.07	0.95
TCTTGTAGATCAATCGAGGTTAAGAAAGTGCGCT	0.899	0.6	0.164	0.612	1.01	3.5	0.268	0.299
CAAACTAGGTCAAACGTCAAAGTCGAGCCAACCA	2.99	4.6	4.53	2.28	4.16	3.13	0.831	1.04
TCTCAGAGGACACGAAAGGTCAGAGCTCGACATC	4.95	5.29	6.24	1.46	4.47	3.77	0.917	0.991
CCGACTGGGGCAAAGGTTACCAGACTCAGTACGA	2.19	3.65	1.61	-0.175	3.93	1.73	-0.362	0.000123
AGAATGAGGTTAAGATCGGGGAAACAGAATACAT	0.944	2.19	1.53	1.28	2.25	2.54	0.927	0.542
ACTATTAGTTGAGACGAGGGCAAGCGATAGGTTG	1.06	0.352	0.635	0.63	0.484	2.28	0.357	0.593
ATCTCTAAGTAACCAAGTTCAGTGAATGCCGAAC	1.43	0.516	0.56	1.2	0.443	0.648	0.45	2.61
CAAACTAGGTCAAAGTCAAAGTCGGTTTGTGCCA	3.06	3.87	4.41	2.32	3.11	2.81	0.817	1.05
